These results are taken from PubChem BioAssay (NCI).

This is part of a sample that, as a whole, favours compounds with a hit. Of some 83,000 tested, about 20% had one in any assay.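 Assay: single dose, 48 h. Readout: percent growth (0 = no net growth; negative = cell death). Active: <10.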 A number with no mark means an inactive call. Active and inactive are the calls of the source.

Some test systems named below: T-47D breast; BT-549 breast; MDA-MB-435 melanoma; SW-620 colon; MCF7 breast; HCT-116 colon; HCC-2998 colon; KM12 colon.
Assay in all cases: NCI-60 one-dose screen, 48 h (100 = growth as untreated, 0 = no growth, -100 = all killed)
Details in all cases: 10 µM unless noted

As for `CC(=O)Nc1ccc(/C=C2\SC(=S)N(/C=C(\C(C)=O)C(N)=O)C2=O)cc1`, the growth is 87.5% in the assay with T-47D breast; 92.3% in the assay on BT-549 breast; 89.6% in the assay with MDA-MB-435 melanoma; 96.9% in the assay with SW-620 colon; 96.4% in the assay on MCF7 breast; 92.2% in the assay with HCT-116 colon. Also, the growth was 94.4% in the assay on HCC-2998 colon and 101% in the assay on KM12 colon.

`ClCC(Cl)C1CCC(Cl)C(Cl)C1` (stereo not drawn): the growth in the assay on T-47D breast is 100%; in the assay on BT-549 breast, 103%; in the assay with MDA-MB-435 melanoma it was 107%; with SW-620 colon, 105%; in the assay with MCF7 breast, 87.1%; with HCT-116 colon it was 95.6%. In addition, the growth in the assay with HCC-2998 colon was 101%; in the assay with KM12 colon, 105%.

Regarding `O=C(c1ccc(Cl)cc1)N1CCCCC1`, the growth was 91.5% in the assay on T-47D breast; 105% in the assay on BT-549 breast; 101% in the assay on MDA-MB-435 melanoma; 99.8% with SW-620 colon; 92.9% in the assay on MCF7 breast; 99.9% with HCT-116 colon. Further, the growth with HCC-2998 colon was 107%; with KM12 colon it was 106%.

`O=C1NC(=O)C(c2ccccc2)O1` (stereo not drawn): the growth in the assay with T-47D breast is 83.8%; with BT-549 breast, 99.6%; in the assay on MDA-MB-435 melanoma it was 104%; with SW-620 colon, 111%; with MCF7 breast, 105%; with HCT-116 colon it was 98.1%. The growth was 105% with HCC-2998 colon and 112% with KM12 colon.

For the compound `COc1ccc(C2CC(c3ccccc3)=Nc3ccccc3S2)cc1` (stereo not drawn), the growth in the assay with T-47D breast is 84.1%; in the assay on BT-549 breast it was 91.6%; with MDA-MB-435 melanoma it was 98.8%; with SW-620 colon it was 98.4%; in the assay with MCF7 breast it was 78.7%; in the assay on HCT-116 colon, 88.7%. Moreover, the values for the growth in the assay with HCC-2998 colon and with KM12 colon were 111% and 87.4%, respectively.

Regarding `Cc1ccc[n+](CCC(N)=O)c1`, the growth was 91.7% with T-47D breast; 110% in the assay on BT-549 breast; 101% in the assay with MDA-MB-435 melanoma; 96.7% in the assay on SW-620 colon; 94.3% with MCF7 breast; 115% with HCT-116 colon. In addition, the growth in the assay with HCC-2998 colon is 93.1%; with KM12 colon it was 91.1%.

Regarding `S=C=Nc1ccc2ccccc2c1`, the growth with T-47D breast is 108%; in the assay with BT-549 breast it was 96.2%; in the assay on MDA-MB-435 melanoma, 101%; with SW-620 colon, 105%; with MCF7 breast, 101%; with HCT-116 colon, 103%. In addition, the growth in the assay on HCC-2998 colon is 95.7%; with KM12 colon, 104%.

With `CC(C)(CC(=O)O)CC(=O)O`, the growth in the assay on T-47D breast was 119%; in the assay on BT-549 breast, 98.6%; in the assay on MDA-MB-435 melanoma it was 99.7%; with SW-620 colon, 103%; in the assay with MCF7 breast, 103%; with HCT-116 colon, 103%. Besides, the growth in the assay on HCC-2998 colon was 99.8%; in the assay with KM12 colon it was 100%.

For the compound `COc1ccc2c(c1)Nc1ccccc1S2`, the growth is 95.7% in the assay with T-47D breast; 89.1% with BT-549 breast; 112% in the assay with MDA-MB-435 melanoma; 106% in the assay with SW-620 colon; 98.6% in the assay on MCF7 breast; 105% in the assay with HCT-116 colon. Further, the growth is 108% with HCC-2998 colon and 110% with KM12 colon.

Take `Nc1c(O)c(S(=O)(=O)O)c(O)c2c1C(=O)c1ccccc1C2=O`: the growth with T-47D breast is 23.5%; in the assay with BT-549 breast, 40%; with MDA-MB-435 melanoma it was 21.3%; with SW-620 colon it was 15.6%; with MCF7 breast it was 13.8%; in the assay on HCT-116 colon, 7.87% (active). Besides, the values for the growth in the assay on HCC-2998 colon and with KM12 colon were 31.8% and 5.95% (active), respectively.

For `CC1=CC(=Nc2ccc(N(C)C)cc2)C=C(C)C1=O`, the growth in the assay with T-47D breast is 48.5%; in the assay on BT-549 breast, 74.1%; in the assay on MDA-MB-435 melanoma, 75.7%; in the assay on SW-620 colon, 93.8%; in the assay on MCF7 breast, 77%; with HCT-116 colon it was 83.5%. Moreover, the growth in the assay with HCC-2998 colon is 96.1%; in the assay on KM12 colon, 87.5%.

Take `Nc1nc(N)nc(N2CCCCC2)n1`: the growth with T-47D breast was 101%; in the assay on BT-549 breast, 106%; in the assay with MDA-MB-435 melanoma, 115%; with SW-620 colon, 106%; in the assay with MCF7 breast, 104%; in the assay on HCT-116 colon it was 106%. For the same compound, the growth was 106% with HCC-2998 colon and 101% in the assay on KM12 colon.

Take `O=[N+]([O-])c1ccc(-c2nc(N(CCO)CCO)c3ccccc3n2)o1`: the growth in the assay with T-47D breast is 8.21% (active); in the assay with BT-549 breast, -88.5% (active); in the assay with MDA-MB-435 melanoma, -85.5% (active); with SW-620 colon, -8.14% (active); in the assay on MCF7 breast, 0.425% (active); with HCT-116 colon, -7.95% (active). The growth in the assay with HCC-2998 colon was -93.2% (active); with KM12 colon, -29.1% (active).

In the case of `Nc1ccn(C2CC(N)C(CO)O2)c(=O)n1` (stereo not drawn), the growth in the assay on T-47D breast is 81.1%; with BT-549 breast, 71.8%; with MDA-MB-435 melanoma, 83.6%; in the assay with SW-620 colon, 88.8%; with MCF7 breast it was 66.5%; in the assay with HCT-116 colon, 63.6%. The growth in the assay on HCC-2998 colon is 74.8%; in the assay with KM12 colon, 97.4%.

Turning to `COc1ccc(-c2csc(NC(=O)Nc3nc(-c4ccc(OC)cc4)cs3)n2)cc1`, the growth was 56.5% in the assay on T-47D breast; 79.9% with BT-549 breast; 78.7% with MDA-MB-435 melanoma; 98.1% with SW-620 colon; 71.6% in the assay on MCF7 breast; 64.2% in the assay with HCT-116 colon. Besides, the growth in the assay on HCC-2998 colon was 100%; in the assay with KM12 colon, 64.6%.

For the compound `Cc1ccnc(Nc2nc3ccccc3[nH]2)n1`, the growth with T-47D breast was 86.5%; with BT-549 breast, 112%; in the assay on MDA-MB-435 melanoma it was 107%; in the assay with SW-620 colon, 99.3%; with MCF7 breast, 98.8%; in the assay on HCT-116 colon, 103%. Besides, the figures for the growth with HCC-2998 colon and in the assay on KM12 colon were 112% and 118%, respectively.
